Measured values published in publication PMC5540273 (PLoS ONE, 2017).

test system: LCK; settings: concentration: 1 μM, replicates: in singlicate; n = 1
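Further: KINOMEscan kinase panel screen.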

| SMILES | %Inh [%] |
| --- | --- |
| Cl.c1ccc(-c2ccc3c(Nc4ccc5[nH]ncc5c4)ccnc3c2)nc1 [GW440137] | 42 |
| CN(C)S(=O)(=O)c1cc(-c2ccc3nccc(-c4cccc(S(N)(=O)=O)c4)c3c2)cnc1N [GSK1669921] | 7 |
| COc1ccc(CNC(=O)NC2CCN(c3ccnc(Nc4ccc(F)cc4)n3)CC2)cc1 [GSK1379788] | 8 |
| Cl.Cl.NCC(C(=O)Nc1cc(Br)c(-c2ccnc3[nH]ccc23)s1)c1ccccc1 (centres unmarked) [GSK1269851] | 28 |
| CCS(=O)(=O)c1ccc(OC)c(Nc2nccc(-c3c(-c4cccc(NC(=O)c5c(F)cccc5F)c4)nn4ncccc34)n2)c1 [GSK326180] | 56 |
| Fc1ccc(-c2ncn(C3CCNCC3)c2-c2ccnc(Oc3ccc(-c4ccccc4)cc3)n2)cc1 [SB-245391] | 0 |
| CN(c1ccc(NC(=O)Nc2cc(C(F)(F)F)ccc2F)cc1)c1ccnc(Nc2ccc(S(N)(=O)=O)cc2)n1 [GW809893] | 99.6 |
| Cc1ccc(F)c(C(=O)Nc2cccc(-c3nn4ccccc4c3-c3ccnc(Nc4cccc(F)c4)n3)c2)c1F [GSK361061] | 97.1 |
| CC(C)(C)c1ccc2nccc(Nc3cccc(O)c3)c2c1 [GW856795] | 85 |
| O=C(Nc1n[nH]c2cc(-c3ccoc3)ccc12)C1CC1 [SB-738481] | 0 |
| CCn1c(-c2nonc2N)nc2c(C#CC(C)(C)O)nc(OC[C@H](N)c3ccccc3)cc21 [GSK943949] | 1 |
| Cl.c1ccc(-c2ccc3c(Nc4ccc5[nH]ccc5c4)ccnc3c2)nc1 [GW440138] | 70 |
| Cn1cc(-c2[nH]c3cc(NC(=O)[C@H](N)C4CCCCC4)cc4c3c2C=NNC4=O)cn1 | 90.7 |
| C[C@@H]1CC[C@@H](C(=O)Nc2ccccc2)CN1c1cc(-c2ccc3c(N)n[nH]c3c2)nc(N)n1 [GSK2286062] | 2 |
| Nc1ncc(-c2cccnc2)c2scc(-c3ccc4c(c3)CCN4C(=O)Cc3ccccc3)c12 [GSK683281] | 70 |
| CC(=O)Nc1nc2cnc(Nc3cc(NC(=O)c4cccc(C5(C#N)CC5)c4Cl)ccc3C)nc2s1 | 91.1 |
| CCc1ccc(-c2ccc3c(c2)-c2c(cnn2C)S(=O)(=O)N3C)cc1 | 0 |
| COCCOCCOc1cc2ncc3c4ccc(C#N)cc4[nH]c3c2cc1OC | 35 |
| Cc1ccc(C(=O)Nc2ccc(Nc3ccnc4cc(-c5nccs5)ccc34)cc2O)cc1.Cl [GW494702] | 86 |
| COc1cc(Nc2nccc(N3CCC(NC(=O)c4cc5ccccc5s4)C3)n2)cc(OC)c1OC (centres unmarked) [GSK1379760] | 29 |
| Cl.NC(=O)c1cccc(Nc2nccc(Nc3ccc(Oc4c(Cl)cccc4Cl)c(Cl)c3)n2)c1 [GW659009] | 54 |
| Cc1cccc(NC(=O)Nc2ccc(Oc3ncnc4ccn(C)c34)cc2)c1 | 0 |
| CNC(=O)c1ccccc1Nc1nc(Nc2ccc(N3CCOCC3)cc2)ncc1Cl.Cl [GSK1576028] | 99.6 |
| COc1cc2c(cc1OCCN1CCNCC1)ncc1c3ccc(C#N)cc3[nH]c21 | 45 |
| Cc1occc1-c1ncc(OC[C@@H](N)Cc2c[nH]c3ccccc23)cc1-c1ccc2[nH]nc(C)c2c1.O=C(O)C(F)(F)F [GSK682037] | 98.2 |

test system: LIMK1; settings: concentration: 1 μM, replicates: in singlicate; n = 1

| SMILES | %Inh [%] |
| --- | --- |
| Nc1n[nH]c2cnc(-c3ccccc3)cc12 [SB-642124] | 19 |
| COc1cccc(C2=C(Nc3ccc(Cl)c(C(=O)O)c3)C(=O)NC2=O)c1 [SB-390769] | 13 |
| Cn1cc(-c2ccc3c(c2)CCN3C(=O)Cc2cccc(Cl)c2)c2c(N)ncnc21 [GSK2606590] | 3 |
| COc1cccc(-c2ccc3c(NC(=O)C4CC4)n[nH]c3n2)c1 [SB-710903] | 14 |
| Cc1ccc(C(=O)N2CC[C@@H](O)C2)cc1-n1c(C)cc(OCc2ccc(F)cc2F)c(Br)c1=O | 0 |
| O=c1[nH]cc(-c2ccc(N3CCOCC3)cc2)c2sc(-c3cn[nH]c3)cc12 [GSK2276055] | 0 |
| COc1cc(Nc2ncc3c(C)nc(-c4cc5ccccc5[nH]4)n3n2)cc(OC)c1OC [GW869516] | 0 |
| O=C(Nc1cccc(-c2nn3ccccc3c2-c2ccnc(Nc3cccc(F)c3)n2)c1)c1c(F)ccc(F)c1Cl [GSK357952] | 43 |
| CSc1cccc2c(-c3ccncn3)c(-c3ccc(F)cc3)nn12 [GW514786] | 11 |
| COc1cc(Nc2nccc(-c3c(-c4cccc(NC(=O)c5c(F)cccc5F)c4)nn4ncccc34)n2)cc(OC)c1OC [GSK327238] | 42 |
| Cc1ccc(S(=O)(=O)Nc2ccc(Nc3nccc(Nc4cccc5[nH]ncc45)n3)cc2)cc1 [GSK581271] | 13 |
| O=C(Nc1cccc(-c2nn3ncccc3c2-c2ccnc(Nc3ccccc3)n2)c1)c1c(F)cccc1F [GSK198271] | 75 |
| Cl.c1ccc(-c2ccc3c(Nc4ccc5[nH]ncc5c4)ccnc3c2)nc1 [GW440137] | 9 |
| CN(C)S(=O)(=O)c1cc(-c2ccc3nccc(-c4cccc(S(N)(=O)=O)c4)c3c2)cnc1N [GSK1669921] | 86 |
| COc1ccc(CNC(=O)NC2CCN(c3ccnc(Nc4ccc(F)cc4)n3)CC2)cc1 [GSK1379788] | 0 |
| Cl.Cl.NCC(C(=O)Nc1cc(Br)c(-c2ccnc3[nH]ccc23)s1)c1ccccc1 (centres unmarked) [GSK1269851] | 27 |
| CCS(=O)(=O)c1ccc(OC)c(Nc2nccc(-c3c(-c4cccc(NC(=O)c5c(F)cccc5F)c4)nn4ncccc34)n2)c1 [GSK326180] | 23 |
| Fc1ccc(-c2ncn(C3CCNCC3)c2-c2ccnc(Oc3ccc(-c4ccccc4)cc3)n2)cc1 [SB-245391] | 0 |
| CN(c1ccc(NC(=O)Nc2cc(C(F)(F)F)ccc2F)cc1)c1ccnc(Nc2ccc(S(N)(=O)=O)cc2)n1 [GW809893] | 89 |

| SMILES | %Inh [%] |
| --- | --- |
| Cc1ccc(F)c(C(=O)Nc2cccc(-c3nn4ccccc4c3-c3ccnc(Nc4cccc(F)c4)n3)c2)c1F [GSK361061] | 33 |
| CC(C)(C)c1ccc2nccc(Nc3cccc(O)c3)c2c1 [GW856795] | 0 |
| O=C(Nc1n[nH]c2cc(-c3ccoc3)ccc12)C1CC1 [SB-738481] | 14 |
| CCn1c(-c2nonc2N)nc2c(C#CC(C)(C)O)nc(OC[C@H](N)c3ccccc3)cc21 [GSK943949] | 11 |
| Cl.c1ccc(-c2ccc3c(Nc4ccc5[nH]ccc5c4)ccnc3c2)nc1 [GW440138] | 0 |
| Cn1cc(-c2[nH]c3cc(NC(=O)[C@H](N)C4CCCCC4)cc4c3c2C=NNC4=O)cn1 | 90.6 |
| C[C@@H]1CC[C@@H](C(=O)Nc2ccccc2)CN1c1cc(-c2ccc3c(N)n[nH]c3c2)nc(N)n1 [GSK2286062] | 0 |
| Nc1ncc(-c2cccnc2)c2scc(-c3ccc4c(c3)CCN4C(=O)Cc3ccccc3)c12 [GSK683281] | 22 |
| CC(=O)Nc1nc2cnc(Nc3cc(NC(=O)c4cccc(C5(C#N)CC5)c4Cl)ccc3C)nc2s1 | 0 |
| CCc1ccc(-c2ccc3c(c2)-c2c(cnn2C)S(=O)(=O)N3C)cc1 | 0 |
| COCCOCCOc1cc2ncc3c4ccc(C#N)cc4[nH]c3c2cc1OC | 16 |
| Cc1ccc(C(=O)Nc2ccc(Nc3ccnc4cc(-c5nccs5)ccc34)cc2O)cc1.Cl [GW494702] | 26 |
| COc1cc(Nc2nccc(N3CCC(NC(=O)c4cc5ccccc5s4)C3)n2)cc(OC)c1OC (centres unmarked) [GSK1379760] | 17 |
| Cl.NC(=O)c1cccc(Nc2nccc(Nc3ccc(Oc4c(Cl)cccc4Cl)c(Cl)c3)n2)c1 [GW659009] | 12 |
| Cc1cccc(NC(=O)Nc2ccc(Oc3ncnc4ccn(C)c34)cc2)c1 | 7 |
| CNC(=O)c1ccccc1Nc1nc(Nc2ccc(N3CCOCC3)cc2)ncc1Cl.Cl [GSK1576028] | 46 |
| COc1cc2c(cc1OCCN1CCNCC1)ncc1c3ccc(C#N)cc3[nH]c21 | 0 |
| Cc1occc1-c1ncc(OC[C@@H](N)Cc2c[nH]c3ccccc23)cc1-c1ccc2[nH]nc(C)c2c1.O=C(O)C(F)(F)F [GSK682037] | 0 |
